Experimental data: PubChem BioAssay (NCI)
Compounds without any hit were thinned out: in the full panel of roughly 83,000, 20% have a hit.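 Results are percent growth after 48 hours of single-concentration exposure. 100 means growth as in untreated cells, lower positive values show inhibition; negative values down to -100 show cell death.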 Active and inactive are the calls of the source. Rule for the calls: active = growth percent below 10; inactive = the rest.

Assays:
Experiment in all cases: NCI-60 one-dose screen, 48 h (100 = growth as untreated, 0 = no growth, -100 = all killed)
Settings in all cases: 10 µM unless noted
SR leukemia = tested on: SR leukemia
RPMI-8226 leukemia = tested on: RPMI-8226 leukemia
OVCAR-8 ovarian = tested on: OVCAR-8 ovarian
OVCAR-5 ovarian = tested on: OVCAR-5 ovarian
OVCAR-4 ovarian = tested on: OVCAR-4 ovarian
SK-OV-3 ovarian = tested on: SK-OV-3 ovarian
IGROV1 ovarian = tested on: IGROV1 ovarian
OVCAR-3 ovarian = tested on: OVCAR-3 ovarian
HS 578T breast = tested on: HS 578T breast
NCI/ADR-RES ovarian = tested on: NCI/ADR-RES ovarian

Measured: growth

COc1ccc(-c2nc3c(c(-c4ccccc4)nn3-c3ccccc3)c(-c3ccc(N4CCOCC4)cc3)c2C#N)cc1
inactive: SR leukemia 110% | RPMI-8226 leukemia 89.8% | OVCAR-8 ovarian 105% | OVCAR-5 ovarian 102% | OVCAR-4 ovarian 106% | SK-OV-3 ovarian 119% | IGROV1 ovarian 109% | OVCAR-3 ovarian 115% | HS 578T breast 106% | NCI/ADR-RES ovarian 111%

COc1cc(-c2csc(NC(=O)c3cc(-n4cnc(C)c4)cc(C(F)(F)F)c3)n2)cc(OC)c1OC
inactive: SR leukemia 34% | RPMI-8226 leukemia 24.1% | OVCAR-8 ovarian 40.2% | OVCAR-5 ovarian 104% | OVCAR-4 ovarian 70.9% | SK-OV-3 ovarian 114% | IGROV1 ovarian 52% | OVCAR-3 ovarian 65% | HS 578T breast 26.7% | NCI/ADR-RES ovarian 64.9%

C#Cc1cccc(Nc2ncnc3ccc(-c4cnc(N)nc4)cc23)c1
active: SK-OV-3 ovarian -2.3% | IGROV1 ovarian -26.3% | HS 578T breast -7.24%
inactive: SR leukemia 40.6% | RPMI-8226 leukemia 22.8% | OVCAR-8 ovarian 49.6% | OVCAR-5 ovarian 23.1% | OVCAR-4 ovarian 46.1% | OVCAR-3 ovarian 24.1% | NCI/ADR-RES ovarian 49.8%

Nc1ncnc2c1N=C(c1ccc3c(c1)OCO3)CC(c1cccc(Nc3ccnc4cc(Cl)ccc34)c1)N2 (stereo not given)
active: SR leukemia 3.03% | RPMI-8226 leukemia -24%
inactive: OVCAR-8 ovarian 51.1% | OVCAR-5 ovarian 97% | OVCAR-4 ovarian 60.7% | SK-OV-3 ovarian 79.2% | IGROV1 ovarian 59.4% | OVCAR-3 ovarian 67.7% | HS 578T breast 87.1% | NCI/ADR-RES ovarian 56.8%

CC1(C)CCC(S(=O)(=O)c2ccc3c(c2)/C(=N\O)c2cc(S(=O)(=O)N4CCC(O)(c5cccc(C(F)(F)F)c5)CC4)ccc2-3)CC1
inactive: NCI/ADR-RES ovarian 61%
active: SR leukemia -54% | RPMI-8226 leukemia -52.5% | OVCAR-8 ovarian -73% | OVCAR-5 ovarian -80.3% | OVCAR-4 ovarian -92.6% | SK-OV-3 ovarian -99.6% | IGROV1 ovarian -32.1% | OVCAR-3 ovarian -98.3% | HS 578T breast -56.4%

Fc1cc2c(cc1Cl)N(c1ncnc3ccc(-c4cnc5[nH]ncc5c4)cc13)CC2
inactive: SR leukemia 57.1% | RPMI-8226 leukemia 60.3% | OVCAR-8 ovarian 60.9% | OVCAR-5 ovarian 38.4% | OVCAR-4 ovarian 66.4% | SK-OV-3 ovarian 50.8% | IGROV1 ovarian 13.2% | OVCAR-3 ovarian 60.4% | HS 578T breast 25.9% | NCI/ADR-RES ovarian 65.2%

C=C(CNCCc1ccc(O)cc1)[C@@H]1CC[C@]2(CO)CC[C@]3(C)[C@H](CC[C@@H]4[C@@]5(C)CCC(NCCO)C(C)(C)[C@@H]5CC[C@]43C)[C@@H]12 (stereo not given in full)
inactive: SK-OV-3 ovarian 86.4% | NCI/ADR-RES ovarian 53.8%
active: SR leukemia -42.3% | RPMI-8226 leukemia -45.9% | OVCAR-8 ovarian -49.7% | OVCAR-5 ovarian 4.67% | OVCAR-4 ovarian -15.9% | IGROV1 ovarian -37.1% | OVCAR-3 ovarian -41.7% | HS 578T breast -61.1%

N#Cc1c(NC(=O)c2ccccc2)sc2c1CCC(=O)C2
active: SR leukemia 7.72% | RPMI-8226 leukemia -2.69% | OVCAR-4 ovarian -64.9% | OVCAR-3 ovarian -4.44% | NCI/ADR-RES ovarian 5.57%
inactive: OVCAR-8 ovarian 14.5% | OVCAR-5 ovarian 22.1% | SK-OV-3 ovarian 64.7% | IGROV1 ovarian 27.4% | HS 578T breast 23.3%

N#C/C(=C\c1ccc(-c2ccc(Cl)cc2)o1)C(=O)Nc1ncc(Cc2ccc(Cl)cc2)s1
active: SR leukemia 8.8% | OVCAR-8 ovarian 8.41% | OVCAR-4 ovarian -56.9% | OVCAR-3 ovarian -49.8%
inactive: RPMI-8226 leukemia 85.2% | OVCAR-5 ovarian 29.7% | SK-OV-3 ovarian 58.9% | IGROV1 ovarian 28.3% | HS 578T breast 25.6% | NCI/ADR-RES ovarian 26.2%

CC1=C(Nc2ccc(N3CCN(C)CC3)cc2)C(=O)c2cncnc2C1=O
inactive: SR leukemia 26.2% | RPMI-8226 leukemia 41.8% | OVCAR-5 ovarian 71.7% | SK-OV-3 ovarian 111% | HS 578T breast 126% | NCI/ADR-RES ovarian 18.1%
active: OVCAR-8 ovarian 2.2% | OVCAR-4 ovarian -98.1% | IGROV1 ovarian 1.56% | OVCAR-3 ovarian -34.8%

COC(=O)c1c2c(c(C)[n+]([O-])c1C)C(=O)C=C(NCc1ccc(Br)cc1)C2=O
active: SR leukemia 1.3% | RPMI-8226 leukemia -28.3% | OVCAR-8 ovarian 1.05% | OVCAR-5 ovarian -82.8% | OVCAR-4 ovarian -92.8% | SK-OV-3 ovarian -10.7% | IGROV1 ovarian -53.4% | OVCAR-3 ovarian -73.4% | HS 578T breast -7.62% | NCI/ADR-RES ovarian -8.51%

O=C(NCc1ccccc1)Nc1ccccc1CNc1nc(Nc2ccc(OCCN3CCCC3)cc2)ncc1Cl
inactive: RPMI-8226 leukemia 76.1% | OVCAR-8 ovarian 89.9% | OVCAR-5 ovarian 112% | OVCAR-4 ovarian 81.2% | SK-OV-3 ovarian 99.3% | IGROV1 ovarian 100% | OVCAR-3 ovarian 104% | HS 578T breast 98% | NCI/ADR-RES ovarian 92.2%
active: SR leukemia 7.02%

Fc1ccc(-c2nn(-c3ccccc3)cc2-c2nc3ccccc3o2)cc1
inactive: SR leukemia 43.6% | RPMI-8226 leukemia 48.2% | OVCAR-8 ovarian 58.8% | OVCAR-5 ovarian 122% | OVCAR-4 ovarian 78.1% | SK-OV-3 ovarian 120% | IGROV1 ovarian 82.1% | OVCAR-3 ovarian 45.1% | HS 578T breast 82% | NCI/ADR-RES ovarian 46.9%

CS(=O)(=O)Nc1cc(-c2ccc3ncnc(Nc4c(Cl)ccc5c4OCO5)c3c2)cnc1Cl
active: SR leukemia -8.28% | RPMI-8226 leukemia -19.7% | OVCAR-8 ovarian 8.87% | OVCAR-5 ovarian -28.6% | OVCAR-4 ovarian 8.29% | SK-OV-3 ovarian -10.2% | IGROV1 ovarian -53.5% | OVCAR-3 ovarian -64.5% | HS 578T breast -16.2% | NCI/ADR-RES ovarian 3.66%

COc1ccc(/C=C2\C(=O)N=C3N2NC(c2cc(Br)ccc2O)C=C(C)N3c2ccccc2)cc1 (stereo not given)
inactive: SR leukemia 102% | RPMI-8226 leukemia 91.5% | OVCAR-8 ovarian 98.1% | OVCAR-5 ovarian 104% | OVCAR-4 ovarian 96.5% | SK-OV-3 ovarian 99.6% | IGROV1 ovarian 91% | OVCAR-3 ovarian 103% | HS 578T breast 95.9% | NCI/ADR-RES ovarian 93.9%

c1ccc(C2=NN[C@H](c3cn(-c4ccccc4)nc3-c3ccccc3)C2)cc1
inactive: SR leukemia 90.9% | RPMI-8226 leukemia 86.7% | OVCAR-8 ovarian 35.6% | OVCAR-5 ovarian 83.6% | OVCAR-4 ovarian 14.8% | IGROV1 ovarian 62.1% | NCI/ADR-RES ovarian 48.9%
active: SK-OV-3 ovarian -1.38% | OVCAR-3 ovarian 2.11% | HS 578T breast -7.83%

CCN(CC)c1ccc(/C=C/C(=O)c2ccc(Nc3nc(Nc4ccccc4)nc(Nc4ccccc4)n3)cc2)cc1
inactive: SR leukemia 39% | OVCAR-8 ovarian 43.8% | OVCAR-5 ovarian 71.3% | OVCAR-4 ovarian 58.5% | SK-OV-3 ovarian 77.4% | IGROV1 ovarian 47.8% | OVCAR-3 ovarian 46.5% | HS 578T breast 26.2% | NCI/ADR-RES ovarian 39.1%
active: RPMI-8226 leukemia -23.6%

CNC(=O)c1c(NC(=O)c2ccc(C(F)(F)F)cc2)sc2c1CCC(=O)C2
active: SR leukemia 3.07% | RPMI-8226 leukemia -27% | OVCAR-5 ovarian -44.7% | OVCAR-4 ovarian -81.5% | SK-OV-3 ovarian 0.374% | IGROV1 ovarian -4.58% | OVCAR-3 ovarian -6.89% | NCI/ADR-RES ovarian -4.29%
inactive: OVCAR-8 ovarian 14% | HS 578T breast 12.2%

O=C1Nc2ccc(I)cc2C1=O
inactive: SR leukemia 100% | RPMI-8226 leukemia 144% | OVCAR-8 ovarian 90.7% | OVCAR-5 ovarian 98.6% | OVCAR-4 ovarian 101% | SK-OV-3 ovarian 108% | IGROV1 ovarian 46.6% | OVCAR-3 ovarian 74.7% | HS 578T breast 97.8% | NCI/ADR-RES ovarian 97.2%

CNC(=O)c1cc(Oc2ccc3nc(NC(C)=O)sc3c2)ccn1
inactive: SR leukemia 85.4% | RPMI-8226 leukemia 93.8% | OVCAR-8 ovarian 99.9% | OVCAR-5 ovarian 103% | OVCAR-4 ovarian 95.9% | SK-OV-3 ovarian 107% | IGROV1 ovarian 104% | OVCAR-3 ovarian 105% | HS 578T breast 107% | NCI/ADR-RES ovarian 98.1%

CN(CCOc1ccc(C#N)cc1)CCOc1ccc(C#N)cc1
active: RPMI-8226 leukemia 7.02%
inactive: SR leukemia 49.6% | OVCAR-8 ovarian 93.5% | OVCAR-5 ovarian 79% | OVCAR-4 ovarian 75% | SK-OV-3 ovarian 46.8% | IGROV1 ovarian 61.1% | OVCAR-3 ovarian 97.6% | HS 578T breast 49.2% | NCI/ADR-RES ovarian 67.1%

OCCCC1CCN(C(Cc2ccccc2)c2ccccc2)CC1 (stereo not given)
inactive: SR leukemia 120% | RPMI-8226 leukemia 98.3% | OVCAR-8 ovarian 98.5% | OVCAR-5 ovarian 60.2% | OVCAR-4 ovarian 92.3% | SK-OV-3 ovarian 84.9% | IGROV1 ovarian 96.8% | OVCAR-3 ovarian 89.2% | HS 578T breast 101% | NCI/ADR-RES ovarian 93.9%

COC(=O)c1ccc2c(c1)C(=O)c1c-2n(CCCN)c(=O)c2cc([N+](=O)[O-])ccc12
active: SR leukemia -45.3% | RPMI-8226 leukemia -40.4% | OVCAR-8 ovarian -65.3% | OVCAR-5 ovarian -74.2% | OVCAR-4 ovarian -77.1% | SK-OV-3 ovarian -81.8% | IGROV1 ovarian -81.7% | OVCAR-3 ovarian -93.2% | HS 578T breast -71% | NCI/ADR-RES ovarian -39.4%

CCN(CC)c1nc(SCc2ccccc2Cl)ncc1C
inactive: SR leukemia 95.6% | RPMI-8226 leukemia 93.5% | OVCAR-8 ovarian 104% | OVCAR-5 ovarian 119% | OVCAR-4 ovarian 101% | SK-OV-3 ovarian 113% | IGROV1 ovarian 109% | OVCAR-3 ovarian 109% | HS 578T breast 124% | NCI/ADR-RES ovarian 92.2%

CCc1n(Cc2ccc3ccccc3c2)cc[n+]1Cc1ccc2ccccc2c1
inactive: NCI/ADR-RES ovarian 92.5%
active: SR leukemia -28% | RPMI-8226 leukemia -23.1% | OVCAR-8 ovarian -4.85% | OVCAR-5 ovarian 8.92% | OVCAR-4 ovarian 2.44% | SK-OV-3 ovarian 9.89% | IGROV1 ovarian -21.7% | OVCAR-3 ovarian -16.3% | HS 578T breast 4.38%
